The results in this text go back to PubChem BioAssay AID602393 (Broad Institute, 2012).

The whole screen tested about 350,000 compounds, of which about 7,000 (2%) were called active. The entries come from a sample that favours actives as a whole. Values without a mark were called inactive. Rule as the data show it: active = activation above about 40%; inconclusive = no clear call, values can overlap the other calls; inactive = below that.

A short description of the test: Bmi1 luciferase reporter increase in mESCs, primary screen, esBAF inhibitor project, mouse ES cells, Bmi1 luciferase knock-in, single point (AID 602393).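 Also: 0% = median of the plate's neutral control wells and 100% = double that signal; a rise in the Bmi1 reporter signal indicates esBAF inhibition.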 As to conditions: 24 h, at 12.5 µM, active compounds read high, 100% = twice the neutral-well signal.
As to `O=C(CN1CCCCCC1)Nc1ccc(Cl)cc1F`, the reporter increase was -12.4%.

On to `CC(=O)c1ccc(NC(=O)c2sc3nc4n(c(=O)c3c2C)CCCCC4)cc1`, for which the reporter increase was 56.1% (active).

For `CCCN(C)C[C@H]1OCCCC[C@@H](C)Oc2ccc(NC(=O)CCC(F)(F)F)cc2C(=O)N([C@H](C)CO)C[C@H]1C`, the reporter increase was 3.13%.

For the compound `C(=N/N1CCN(c2ccccc2)CC1)/c1cccs1`, the reporter increase was 45.3% (active).

`COc1ccc(Cl)cc1NC(=O)CN(C)CC(=O)Nc1ccc2c(c1)OCO2`: the reporter increase was 0.413%.

In the case of `Cc1noc(C)c1NC(=O)Nc1ccc2c(c1)C(=O)N([C@@H](C)CO)C[C@@H](C)[C@H](CN(C)C(=O)Nc1ccc(C(F)(F)F)cc1)OCCCC[C@@H](C)O2`, the reporter increase is 11%.

`Fc1ccccc1COc1ccccc1CNCc1ccncc1`: the reporter increase is 2.36%.

For `O=C(NCc1cn2ccsc2n1)Nc1cccc(Cl)c1`, the reporter increase is 28.5%.

With `CN1CCN(C(=O)C[C@H]2C[C@H]3c4cc(NC(=O)Nc5ccccc5F)ccc4O[C@H]3[C@H](CO)O2)CC1`, the reporter increase was 2.41%.

`Cc1ccc(-c2cc(=O)c3ccc(F)cc3[nH]2)cc1`: the reporter increase was 47.2% (active).

For the compound `COc1ccc(NC(=O)Nc2cccc3c2O[C@H](CN(C)Cc2ccc(Cl)c(Cl)c2)[C@H](C)CN([C@@H](C)CO)C3=O)cc1`, the reporter increase was 4.75%.

With `Cc1cc(NC(=O)COc2ccc(Cl)cc2Cl)n(CCC#N)n1`, the reporter increase was 97.9% (active).

Turning to `COc1ccccc1-c1nnc(SCC(=O)N2CC(C)CC(C)C2)o1` (stereo not drawn), the reporter increase was 0.0545%.

Regarding `O=c1cc(CCl)nc2scc(-c3ccccc3)n12`, the reporter increase is -3.84%.

Regarding `Nc1nc(COC(=O)CCC(=O)c2ccc(Cl)cc2)nc(Nc2ccccc2)n1`, the reporter increase was -2.01%.

`COc1ccc(NC(=O)Nc2ccc3nsnc3c2)cc1`: the reporter increase is 100% (active).

As for `COCC1CCN(C(=O)C2CCC(=O)N(CC3CCCCC3)C2)CC1` (stereo not drawn), the reporter increase is -0.459%.

As to `CCn1c(=N)n(CC(=O)c2cccc(OC)c2)c2ccccc21`, the reporter increase is 64.8% (active).

Consider `C[C@H](CO)N1C[C@H](C)[C@@H](CN(C)C(=O)c2ccncc2)Oc2cc(C3=CCCCC3)ccc2S1(=O)=O`, for which the reporter increase is 2.87%.

With `O=C(OCC(=O)c1c[nH]c2ccccc12)c1cccc(O)c1`, the reporter increase was 96.8% (active).

For `Cc1ccc(/C=N/NC(=O)c2sccc2OCc2ccc(F)cc2)cc1`, the reporter increase is 53.7% (active).

`Cc1ccc2nc(N3C(=O)C(O)=C(C(=O)c4ccco4)C3c3cccc(O)c3)sc2c1` (stereo not drawn): the reporter increase is 43.5% (active).

As for `CO[C@H]1CN(C)C(=O)c2cc(NC(=O)Nc3ccccc3)ccc2OC[C@@H](C)N(C(=O)Nc2c(C)noc2C)C[C@@H]1C`, the reporter increase is 3.56%.

For `Cc1ccc(-c2cnc3c(c2)C(=O)N([C@H](C)CO)C[C@@H](C)[C@@H](CN(C)C(=O)CN(C)C)O3)cc1`, the reporter increase is -1.4%.

Consider `Cc1ccc2nc(Nc3ccccc3)cc(C)c2c1`, for which the reporter increase is 48.3% (active).

Take `COc1ccc2cc(C(=O)O)n(CC(=O)c3ccccc3)c2c1`: the reporter increase was -1.55%.

For the compound `CCCN(C)C[C@H]1Oc2ncc(-c3cccnc3)cc2C(=O)N([C@@H](C)CO)C[C@@H]1C`, the reporter increase is 5.67%.

`COC(=O)c1c(C)[nH]c(C(=O)NCCc2ccc(S(N)(=O)=O)cc2)c1C`: the reporter increase was -4.52%.

For `O=C(CC1CC1)N1CC[C@@H]2[C@@H](CO)Nc3ccc(-c4ccccc4)cc3[C@@H]21`, the reporter increase was -5.1%.

With `Cc1cccc(C(=O)N[C@H](C(=O)NCc2cccs2)C(C)C)c1`, the reporter increase is -4.58%.

Take `O=C1C(Cc2ccc(O)cc2)NC(=S)N1Cc1ccccc1` (stereo not drawn): the reporter increase was -6.04%.

For `O=C(C[C@@H]1C[C@@H]2c3cc(NS(=O)(=O)c4ccc(F)cc4)ccc3O[C@@H]2[C@@H](CO)O1)NCc1ccncc1`, the reporter increase is -5.57%.

Turning to `CCOc1ccc(NC(=O)C/C(C)=N/NC(=O)Cc2cccs2)cc1`, the reporter increase is -1.12%.

Take `Cc1nc(N)sc1-c1ccccc1`: the reporter increase is 0.609%.

In the case of `C[C@H](CO)N1C[C@H](C)[C@H](CN(C)Cc2ccc(C(F)(F)F)cc2)Oc2ccc(NC(=O)CCCCCC(=O)Nc3ccccc3N)cc2CC1=O`, the reporter increase was -12.1%.

As to `O=C(Nc1cccc([N+](=O)[O-])c1)Nn1cnnc1`, the reporter increase is 9.77%.

With `COc1ccc(C(=O)Nc2ccc3c(c2)OC[C@H](C)N(C(C)=O)C[C@@H](C)[C@H](OC)CN(C)C3=O)cc1`, the reporter increase is -0.383%.

In the case of `N#Cc1ccc(C2N=C(c3ccccc3)NO2)cc1` (stereo not drawn), the reporter increase is 65.2% (active).

For `CCCN1[C@H](C(=O)NCC)[C@@H](CO)[C@@H]2Cn3c(ccc(C4=CCCC4)c3=O)[C@@H]21`, the reporter increase is -2.59%.

`COc1ccccc1-c1cn(CC[C@H]2CC[C@H](NC(=O)C3CCOCC3)[C@@H](CO)O2)nn1`: the reporter increase is 0.605%.

For `O=C(Nc1ncccc1O)c1ccc(C(=O)c2ccccc2)cc1`, the reporter increase was 21.1%.

Consider `CCCNC(=O)N(C)C[C@H]1Oc2ncc(C#C[C@@H](C)O)cc2C(=O)N([C@@H](C)CO)C[C@@H]1C`, for which the reporter increase is -6.34%.

In the case of `O=C(CC(F)(F)F)N1C[C@H]2[C@@H](c3ccccc31)[C@H](CO)N2C(=O)Cc1cccnc1`, the reporter increase was -1.13%.

For the compound `CCCNC(=O)N1C[C@@H](C)[C@@H](OC)CN(C)C(=O)c2ccc(NC(=O)CCC)cc2OC[C@H]1C`, the reporter increase is -1.55%.

Regarding `O=C(COc1ccc([N+](=O)[O-])cc1Cl)Nn1cnnc1`, the reporter increase is -5.37%.

For the compound `CC(=O)c1ccc(N2Cc3ccccc3C2)cc1`, the reporter increase was 23.9%.

Consider `CC(C)NC(=O)N(C)C[C@@H]1Oc2ncc(C#CC3CC3)cc2C(=O)N([C@@H](C)CO)C[C@H]1C`, for which the reporter increase was 5.43%.

On to `CCCCC(=O)Nc1cc(C)c2c(=O)oc3ccccc3c2n1`, for which the reporter increase is -4.09%.

Consider `COCCCN1C(=O)c2ccc(C(=O)Nc3ccc(OC)cc3OC)cc2C1=O`, for which the reporter increase was -3.26%.

Regarding `C[C@@H]1CN([C@H](C)CO)C(=O)CCCn2nncc2CO[C@@H]1CN(C)Cc1ccc2c(c1)OCCN2C`, the reporter increase is -3.86%.

On to `Cc1c(C(=O)NCCN2CCOCC2)sc2nc(-c3ccc(F)cc3)cn12`, for which the reporter increase is 2.29%.

For the compound `O=C(CCN1CCCCC1)N[C@@H]1C=C[C@@H](CC(=O)N2CCC(Cc3ccccc3)CC2)O[C@H]1CO`, the reporter increase is 9.59%.

Regarding `Cc1cc2c(=O)n(C)c(SCC(=O)c3cc4ccccc4o3)nc2s1`, the reporter increase was -5.28%.

Turning to `COc1cccc(NC(=O)CSc2nnc(-c3cccnc3)o2)c1`, the reporter increase is 13.3%.

Consider `Clc1ccccc1-c1cc(COc2ccc3ccccc3c2)no1`, for which the reporter increase was 9.3%.

For the compound `Oc1ccc(-n2nnnc2SCc2c(F)cccc2Cl)cc1`, the reporter increase is -6.31%.

With `Cc1ccccc1OCC(=O)Nc1nc(C)c(C(=O)N(C)C)s1`, the reporter increase was 9.35%.

With `O=C(/C=C/c1ccco1)NC(=S)N1CCCCC1`, the reporter increase is 11.3%.

For `C[C@H](CO)N1C[C@H](C)[C@@H](CN(C)CC2CCCCC2)Oc2ccc(NS(=O)(=O)c3cccs3)cc2CC1=O`, the reporter increase is -1.82%.

On to `O=C(Nc1ccc(Oc2ccccc2)cc1)c1ccco1`, for which the reporter increase was 45.8% (active).

For `CC1CCc2c(sc3nc4n(c(=O)c23)CCS4)C1` (stereo not drawn), the reporter increase was 46.4% (active).

Regarding `O=C(c1ccco1)N1CCN(C(=S)Nc2cc(F)cc(F)c2)CC1`, the reporter increase is 7.97%.

Take `CC1CCN(c2ccc(-c3ccc(NC(=O)c4ccco4)cc3)nn2)CC1`: the reporter increase was 55.6% (active).

For the compound `COc1ccc(C(=O)Nc2ccnn2C2CCN(Cc3ccncc3)CC2)cc1`, the reporter increase is 4.74%.

On to `Cc1cccc(C(=O)Nc2ccc(Oc3cnccn3)cc2)c1`, for which the reporter increase was 45% (active).

With `C[C@H](CO)N1C[C@H](C)[C@@H](CN(C)C(=O)Nc2ccc3c(c2)OCO3)OCCCC[C@H](C)Oc2ccc(NS(=O)(=O)c3cn(C)cn3)cc2C1=O`, the reporter increase is -2.06%.

Regarding `CN1c2ccc(-c3ccccc3F)cc2[C@H]2[C@H](CCN2C(=O)Nc2cc(F)ccc2F)[C@H]1CO`, the reporter increase is 7.83%.

Consider `COCCCNC(=O)COc1cc(C)c(Cl)c(C)c1`, for which the reporter increase is 4.32%.

On to `C[C@@H]1CN([C@@H](C)CO)C(=O)CCCn2cc(nn2)CO[C@@H]1CN(C)C(=O)c1ccncc1`, for which the reporter increase was -3.8%.

Regarding `N=c1c2c3c(sc2nc2n1CCCCC2)CCCC3`, the reporter increase was 24.2%.

With `CCc1nnc(NC(=O)c2cc(S(=O)(=O)N3CCCCC3)ccc2C)s1`, the reporter increase is 8.45%.

`CC(C)c1ccc(C(=O)NCCCc2ccccc2)cc1`: the reporter increase was 55.1% (active).

`CCCNC(=O)C[C@H]1C[C@@H]2c3cc(NC(=O)C4CCOCC4)ccc3O[C@@H]2[C@H](CO)O1`: the reporter increase was -3.13%.

Take `C[C@@H]1CN([C@H](C)CO)C(=O)c2cc(NC(=O)CCCN(C)C)ccc2O[C@@H](C)CCCCO[C@@H]1CN(C)Cc1ccncc1`: the reporter increase was 1.15%.

In the case of `Cc1ccc(S(=O)(=O)N[C@@H]2CC[C@H](CCn3cc(C4(O)CCCC4)nn3)O[C@H]2CO)cc1`, the reporter increase is 1.86%.

Turning to `COc1ccccc1C#Cc1ccc2c(c1)O[C@@H](CN(C)Cc1cncnc1)[C@H](C)CN([C@@H](C)CO)S2(=O)=O`, the reporter increase was 8.66%.

Turning to `C[C@H]1CN([C@@H](C)CO)C(=O)c2cc(C3=CCCCC3)cnc2O[C@H]1CN(C)Cc1ccncc1`, the reporter increase was -11.9%.

As to `C[C@H](CO)N1C[C@H](C)[C@@H](CN(C)Cc2ccncc2)Oc2ccc(NS(=O)(=O)c3ccc(Cl)cc3)cc2CC1=O`, the reporter increase was 4.09%.
